From the supplement of paper PMC11150407
Structures can show the parent of a compound that is named as a salt. In all, about 2,100 compounds went through this assay and about 180 (8.6%) showed an effect of 50% or more. The entries come from a sample that favours strong results as a whole.

Tested on: MOLM1 and UCSD/AML1 (averaged)
Assay: cell viability relative to DMSO control (POC); higher = less growth inhibition
Settings: 1 µM; 72 h
Method: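 Primary viability screen in the 3q26 EVI1-high AML cell lines MOLM1 and UCSD/AML1 (1.5e3 cells/well, 384-well), compounds at 1 uM for 72 h. ATP CellTiter-Glo read-out given as percent of viable cells over DMSO control (POC), averaged over duplicates. DMSO was the negative control and 5 uM etoposide the positive control. This mapping covers the MicroSource Spectrum and Selleck anticancer libraries (drug names).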

SMILES | cell viability
COc1ccc2cc([C@H](C)CO)ccc2c1 | 103%
COC(=O)C[C@H]1C(C)(C)[C@@H](O)[C@@H]2CC3=C4C=C(OC)O[C@@H](c5ccoc5)[C@]4(C)CCC3[C@@]1(C)C2=O (stereo partly drawn) [3-DEOXO-3beta-HYDROXYMEXICANOLIDE 16-ENOL ETHER] | 100%
CCOC(=O)C(Cc1ccc(O)cc1)NC(C)=O (stereo not drawn) | 105%
C/C(=C\C(=O)Nc1ccccc1C(=O)O)c1ccc2ccccc2c1 | 104%
COc1cc(C/C=C/c2ccccc2)c(OC)cc1O | 93.6%
COc1cc(O)c(C)c(O)c1 | 106%
COc1ccc(C(=O)CC(=O)O)c2c1C=CC(C)(C)O2 | 99.5%
CC(C)=CCC/C(C)=C/CC/C(C)=C/CC/C(C)=C/CC/C(C)=C/CC/C(C)=C/CC/C(C)=C/CC/C(C)=C/CC/C(C)=C/CO | 83.6%
O=c1c(-c2ccc(O)cc2)coc2c([C@@H]3O[C@H](CO)[C@@H](O)[C@H](O)[C@H]3O)c(O)ccc12 | 120%
CN1CCCC(n2nc(Cc3ccc(Cl)cc3)c3ccccc3c2=O)CC1 (stereo not drawn) | 101%
Clc1ccc(Nc2nnc(Cc3ccncc3)c3ccccc23)cc1 [Vatalanib dihydrochloride (PTK787)] | 44.6%
CNC(=O)c1cc(COc2nnc(Nc3ccc(Cl)cc3)c3ccoc23)ccn1 [Telatinib (BAY 57-9352)] | 94.5%
C=C(C)[C@H]1COc2cc3oc(=O)ccc3cc2O1 | 93.3%
CC(C)C[C@@H](C(=O)N[C@H](C(=O)OC1CCCC1)c1ccccc1)[C@H](O)C(=O)NO [Tosedostat (CHR2797)] | 77.5%
O=C([O-])c1ccccc1O.[Na+] | 102%
COc1ccc2[nH]c([S+]([O-])Cc3ncc(C)c(OC)c3C)nc2c1 (stereo not drawn) | 92.4%
COc1c(C)cnc(Cn2cnc3c(Cl)nc(N)nc32)c1C | 4.8%
COc1cc(-c2coc3cc(O)c(OC)c(O)c3c2=O)cc(O)c1OC | 90.5%
O=C(O)c1cc(=O)c2cccc(O)c2[nH]1 | 102%
C[C@H]1O[C@@H](O[C@H]2[C@@H](O)C[C@H](O[C@H]3[C@@H](O)C[C@H](O[C@H]4CC[C@@]5(C)[C@H](CC[C@@H]6[C@@H]5C[C@@H](O)[C@]5(C)[C@@H](C7=CC(=O)OC7)CC[C@]65O)C4)O[C@@H]3C)O[C@@H]2C)C[C@H](O)[C@@H]1O | 3.03%
C[C@H]1O[C@@H](O[C@H]2[C@@H](O)C[C@H](O[C@H]3[C@@H](O)C[C@H](O[C@H]4CC[C@@]5(C)[C@H](CC[C@@H]6[C@@H]5CC[C@]5(C)[C@@H](C7=CC(=O)OC7)CC[C@]65O)C4)O[C@@H]3C)O[C@@H]2C)C[C@H](O)[C@@H]1O | 2.44%
CO[C@H]1O[C@H](CO)C(O[C@@H]2OC(C(=O)O)[C@@H](O[C@H]3O[C@H](COS(=O)(=O)O)C(O[C@@H]4OC(C(=O)O)[C@@H](O[C@H]5O[C@H](CO)C(O[C@@H]6OC(C(=O)O)[C@@H](O[C@H]7O[C@H](COS(=O)(=O)O)C(O[C@@H]8OC(C(=O)O)=C[C@H](O)C8OS(=O)(=O)O)[C@H](O)[C@H]7NC(C)=O)[C@H](O)[C@H]6O)[C@H](O)[C@H]5NC(C)=O)[C@H](O)[C@H]4O)[C@H](O)[C@H]3NC(C)=O)[C@H](O)[C@H]2O)[C@H](O)[C@H]1NC(C)=O (stereo partly drawn) | 86.8%
COc1cc(O)c(C(C)=O)c(OC)c1 | 101%
O=C(/C=C/C(=O)Oc1ccccc1C(=O)O)Oc1ccccc1C(=O)O | 110%
C[C@H]1C(=O)CC[C@@H]2[C@]1(C)CC[C@H]1[C@@]2(C)CC[C@@]2(C)[C@@H]3CC(C)(C)CC[C@]3(C)CC[C@]12C | 113%
COc1cc2oc3cc(OC)c(OC)c(CC=C(C)C)c3c(=O)c2c(O)c1CC=C(C)C | 99.9%

SMILES | cell viability
CCCCCC1C(=O)CCC1CC(=O)O (stereo not drawn) | 86.2%
O=C(O[C@@H]1Cc2c(O)cc(O)cc2O[C@@H]1c1cc(O)c(=O)c2c(O)c(O)cc([C@H]3Oc4cc(O)cc(O)c4C[C@H]3OC(=O)c3cc(O)c(O)c(O)c3)c2c1)c1cc(O)c(O)c(O)c1 | 108%
Cc1cc(O)c2c(c1)C(=O)c1cccc(O)c1C2=O [Chrysophanic acid (Chrysophanol)] | 93.8%
Cc1cc(O)c2c(c1)C(=O)c1cccc(O)c1C2=O | 115%
O=C(O)c1cc(O)c(=O)c2c(O)c(O)ccc2c1 | 108%
CCC(C)C(NC)C(=O)O (stereo not drawn) | 118%
COC(=O)c1ccc2c(C(=Nc3ccc(N(C)C(=O)CN4CCN(C)CC4)cc3)c3ccccc3)c(O)[nH]c2c1 [BIBF1120 (Vargatef)] | 11.9%
CC(=O)c1ccc[nH]1 | 92.8%
C=CC(C)(O)CCC1C(=C)CC(OC(C)=O)C2C(C)(C)CCCC12C (stereo not drawn) | 98.6%
O=C1CC[C@]23/C=C/C(=O)NCCCCNCCCNC(=O)/C=C/c4ccc(c2c4)O[C@@H]3C1 | 97.1%
COC1=CC(c2cc3ccccc3[nH]2)=N/C1=C\c1[nH]c(C)cc1C [Obatoclax mesylate (GX15-070)] | 18.7%
CC1(C)O[C@H]2[C@H](O)C[C@](O)(C(N)=O)C[C@H]2O1 | 94.1%
CC1(C)[C@@H](O)CC[C@]2(C)[C@H]3C(=O)C=C4[C@H]5C[C@@](C)(C(=O)O)CC[C@]5(C)CC[C@@]4(C)[C@]3(C)CC[C@@H]12 [18alpha-GLYCYRRHETINIC ACID] | 95.3%
COc1c(O)cccc1O | 97.7%
COc1cc(Nc2c(C#N)cnc3cc(OCCCN4CCN(C)CC4)c(OC)cc23)c(Cl)cc1Cl [Bosutinib (SKI-606)] | 21.3%
COc1cc2ncnc(Nc3ccc(F)c(Cl)c3)c2cc1OCCCN1CCOCC1 [Gefitinib (Iressa)] | 84.9%
COc1cc2c(Oc3ccc4[nH]c(C)cc4c3F)ncnc2cc1OCCCN1CCCC1 [Cediranib (AZD2171)] | 66.3%
CC(C)/C(O)=C1/C(=O)O[C@@H](c2ccoc2)[C@]2(C)C(O)[C@@H](O)[C@@]34OC5(C)OC67CC(C)(C(O)[C@]6(O)[C@@H](O)[C@]3(O5)C12)[C@H](CC(=O)O)[C@]74C (stereo partly drawn) | 93.3%
CC(=O)O[C@H]1C[C@@H](OC(C)=O)C(C)(C)C2C[C@@H](O)[C@]3(C)C(CC[C@@]4(C)[C@H](c5ccoc5)OC(=O)[C@H]5O[C@]543)[C@]21C (stereo partly drawn) | 103%
COc1cc(O)c2c(=O)cc(C)oc2c1CC=C(C)C | 87.8%
O=C(CCc1ccc(O)cc1)c1c(O)cc(O)cc1O[C@@H]1OC(CO)[C@@H](O)[C@@H](O)C1O (stereo partly drawn) | 104%
COC(=O)c1c(C)cc(OC)cc1O | 94.6%
Cn1c(=O)[nH]c(=O)c2[nH]cnc21 | 110%
O=c1c(O)c(-c2ccc(O)c(O)c2)oc2c(O[C@@H]3O[C@H](CO)[C@@H](O)[C@H](O)[C@H]3O)c(O)cc(O)c12 | 91.3%
O=C(O)c1ccc2c(c1)nc(Nc1cccc(Cl)c1)c1ccncc12 [cx-4945 (Silmitasertib)] | 80.5%
CC(=O)C1=C(O)C=C2Oc3c(C(C)=O)c(O)c(C)c(O)c3C2(C)C1=O (stereo in doubt) | 113%

SMILES | cell viability
C[C@@H](Oc1cc(-n2cnc3ccc(CN4CCN(C)CC4)cc32)sc1C(N)=O)c1ccccc1C(F)(F)F | 19.5%
CC(=O)N[C@@H](Cc1ccccc1)C(=O)O | 100%
CC(C)=CCc1c(O)cc2oc(C)cc(=O)c2c1O | 94.1%
C[C@H](CCC(=O)O)[C@H]1CC[C@H]2[C@@H]3[C@H](O)C[C@@H]4C[C@H](O)CC[C@]4(C)[C@H]3C[C@H](O)[C@]12C | 100%
CC1(C)C(=O)C=CC2(C)C1C=CC1(C)C2CCC2(C)C(c3ccoc3)OC(=O)C3OC312 (stereo not drawn) | 86.9%
COC(=O)C(C)c1ccc(C(=O)c2cccs2)cc1 (stereo not drawn) | 103%
CCOC(=O)Nc1nc2ccccc2[nH]1 | 103%
COC(=O)Nc1nc2cc([S+]([O-])c3ccccc3)ccc2[nH]1 (stereo not drawn) | 50.5%
COC(=O)Nc1nc2cc(C(=O)c3cccs3)ccc2[nH]1 [Nocodazole] | 13.3%
COC(=O)Nc1nc2cc(C(=O)c3ccccc3)ccc2[nH]1 | 16.8%
CC(=O)Oc1ccc2c(c1OC(C)=O)OCC1(O)Cc3c(cc(OC(C)=O)c(OC(C)=O)c3OC(C)=O)C21 (stereo not drawn) | 108%
COc1cc2ncnc(-n3nc(-c4ccccn4)nc3N)c2cc1OC | 67%
O=c1cc(-c2ccccc2)oc2cccc(O)c12 | 119%
CC(C)c1c(O)c(-c2cc3c(c(C(C)C)c2O)CCC2C(C)(C)CCC[C@]32C)cc2c1CCC1C(C)(C)CCC[C@]21C (stereo partly drawn) | 87.3%
COC(=O)C[C@H]1C(C)(C)C(=O)[C@@H]2CC3=C4CC(=O)O[C@@H](c5ccoc5)[C@]4(C)CC[C@@H]3[C@@]1(C)C2=O | 99.2%
C=C1CCC2C(CC2(C)C)C(=O)CCC1O (stereo not drawn) | 104%
CC1(C)C2CC(=O)O[C@@]3(C)C4=CC(=O)O[C@@H](c5ccoc5)[C@]4(C)CCC3[C@@]2(C)C=C[C@H]1O (stereo partly drawn) | 95.9%
Cn1cncc1[C@@](N)(c1ccc(Cl)cc1)c1ccc2c(c1)c(-c1cccc(Cl)c1)cc(=O)n2C [Tipifarnib (Zarnestra)] | 36.5%
CO[C@@]12[C@H](COC(N)=O)C3=C(C(=O)C(C)=C(N)C3=O)N1C[C@@H]1N[C@@H]12 | 13%
C=CCc1ccc(OC(=O)c2ccccc2)c(OC)c1 | 95.6%
O=c1c2cc(O)c(O)cc2oc2cc(O)c([C@@H]3O[C@H](CO)[C@@H](O)[C@H](O)[C@H]3O)c(O)c12 | 96.4%
CC1(C)C(=O)[C@H]2C[C@]3(O)C4=CC(=O)O[C@@H](c5ccoc5)[C@@]4(C)CCC3[C@](C)(C2=O)[C@H]1CC(=O)O (stereo partly drawn) | 95.4%
CCOC(=O)c1c(C)cc(OC)cc1O | 95.3%
COc1ccc(S(=O)(=O)Nc2cccnc2Nc2ccc(O)cc2)cc1 | 49.4%
COc1cnc(NS(=O)(=O)c2ccc(N)cc2)nc1 | 100%
Nc1ccc(S(=O)(=O)Nc2ccccn2)cc1 | 100%
